Rows were chosen to be rich in hits. Some 2.6% of all compounds tested hit in one or more screens of this group.
H9c2 protect = myocardial damage modulation in H9c2 cells. H9c2 cardiomyocytes, H2O2 injury protection, ATPLite, 2 h. protection from H2O2 cell death, % at 20 µM. actives 0.63% (n = 360,000). AID 588492;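 active = compounds giving at least 50% protection of heart cells from peroxide-induced death in the single-dose screen, raw or plate-pattern-corrected value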;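 also: 0% = DMSO wells with peroxide and 100% = DMSO wells without peroxide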
H9c2 TAG inh = inhibitors of triacylglycerol accumulation. AID 651582. actives 0.66% (n = 230,000). inhibition, % at 12.5 µM. H9c2 cells, Nile Red lipid (TAG) fluorescence; cells loaded with 200 µM oleic acid;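 active = pattern-corrected inhibition of lipid staining of at least 50% with the nuclear-stain viability signal not falling by more than 50%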;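 also: 0% = DMSO wells and 100% = triacsin C control wells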
COUP-TFII inh = NR2F2 (human) inhibition, primary screen; P24468; HEK293T NGFI-A luciferase reporter, luminescence; inhibition, % at 8.6 µM; actives 0.7% (n = 370,000); AID 686940;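 active = inhibition above a per-plate cutoff, mean inhibition of test wells between control levels plus 3 SD, cut at about 38% in these data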;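 also: cells cotransfected with COUP-TFII expression vector driving the NGFI-A reporter; 0% = median of COUP-TF2 test wells and 100% = reporter-only cells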
Target sequence (P24468 whole entry, looked up): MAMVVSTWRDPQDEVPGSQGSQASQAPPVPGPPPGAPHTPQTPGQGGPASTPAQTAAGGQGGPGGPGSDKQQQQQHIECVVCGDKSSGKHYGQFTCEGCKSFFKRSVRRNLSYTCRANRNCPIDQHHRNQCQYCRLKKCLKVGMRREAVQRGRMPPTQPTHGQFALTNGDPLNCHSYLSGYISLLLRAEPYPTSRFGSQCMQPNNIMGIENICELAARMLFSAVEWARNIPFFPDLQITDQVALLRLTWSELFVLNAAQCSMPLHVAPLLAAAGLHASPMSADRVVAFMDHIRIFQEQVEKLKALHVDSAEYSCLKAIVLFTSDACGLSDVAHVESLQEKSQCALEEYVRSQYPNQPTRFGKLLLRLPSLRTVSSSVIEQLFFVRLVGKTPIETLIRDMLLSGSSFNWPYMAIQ
697 NFkB inh = lowers PMA/ionomycin-induced NF-kB signal in 697 B cells | AID 435022 | 697 B-cell NF-kB luciferase reporter, 16 h | inhibition, % at 4 µM | actives 0.33% (n = 330,000); in the data active = inhibition above about 35%
Jurkat NFkB inh = lowers PMA/ionomycin-induced NF-kB signal in Jurkat cells; PMA/ionomycin-induced NF-kB luciferase reporter, luminescence; inhibition, % at 4 µM; actives 0.53% (n = 330,000); AID 435003; in the data active = inhibition above about 50%
Gli-Sufu block = Gli-Sufu pathway antagonism; Sufu-KO-LIGHT fibroblasts, Gli luciferase reporter luminescence; inhibition, % at 5 µM; actives 0.74% (n = 340,000); AID 588413;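 active = inhibition above about 55%, limit read from the data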;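 also: 0% = DMSO-treated cells and 100% = wells with medium but no cells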
Gal4-VP16 ctr = VP16 inhibition counter-screen for COUP-TFII; actives 25% (n = 2,500); inhibition, % at 8.5 µM; shares compounds with COUP-TFII inh; AID 687007; HEK293 Gal4-VP16 luciferase reporter, luminescence; in the data active = inhibition above about 13%
COUP-TFII conf = confirmation of human COUP-TFII (NR2F2) inhibitors; shares compounds with COUP-TFII inh; HEK293 NGFI-A luciferase reporter, luminescence; inhibition, % at 8.5 µM; actives 45% (n = 2,500);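 active = mean inhibition over three repeats above a set limit taken from the earlier primary screen, cut at about 38% in these data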;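 also: 100% = cells given the luciferase reporter alone without the COUP-TF2 vector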
Numbers without * were called inactive; . = no result shown; ! = a repeat was not active.

SMILES	H9c2 protect	H9c2 TAG inh	COUP-TFII inh	697 NFkB inh	Jurkat NFkB inh	Gli-Sufu block	Gal4-VP16 ctr	COUP-TFII conf
Cc1ccc(-n2c(SCc3cccc4ccccc34)nnc2-c2ccccn2)cc1	.	.	13.7	.	.	.	.	.
CSc1nc2nc3c(cc2c(=O)n1-c1ccccc1C)CCCC3	-13.5	-3.7	41.5*	-23.1	18.3	30.2	3.8	28.8
COCCn1c(C)cc(C(=O)CSc2nc3ccccc3s2)c1C	-17.6	.	50.4*	-186.6	-98.8	0.2	-57.3	31.4
Cc1cc(CNC(=O)c2cccc([N+](=O)[O-])c2C)c2ccccc2n1	-22.8	-24.2	64.2*	1.6	38.1	38.1	3.9	55.2*
CCN(CC)c1ncnc2c1[nH]c1ccccc12	-12.8	-2.1	1.9	-5.5	-6.2	-14.4	.	.
O=C(Nc1cccc(S(=O)(=O)NC2=NCCCCC2)c1)c1ccc(Cl)cc1	-10.0	-10.3	43.2*	-44.9	19.8	25.4	-7.3	10.0
CCCCCCn1c(NCC)nc2c1c(=O)n(C)c(=O)n2C	-34.8	-29.2	56.5*	-19.3	36.3	12.7	10.6	48.9*
CN(c1cccc(Cl)c1)S(=O)(=O)c1cccc(C(=O)Nc2nc3ccccc3[nH]2)c1	5.5	.	42.2*	-29.8	8.6	17.4	-38.8	-4.9
O=C(CS(=O)(=O)Cc1ccccc1)Nc1nc2c(s1)CCCC2	-9.7	-16.6	0.0	-6.8	-4.7	-11.2	.	.
Cc1cc(-c2nnc3n2N=C(c2ccc(-c4ccccc4)cc2)CS3)n[nH]1	14.8	29.6	-17.2	9.5	3.0	14.8	.	.
COc1ccc(C(=O)N2CCN(Cc3ccccc3C(F)(F)F)CC2)cc1	-0.2	.	79.8*	-8.0	14.7	-1.3	-0.5	6.4
CCOc1ccc(-n2c(SCC(=O)c3ccccc3Cl)nnc2-c2ccncc2)cc1	.	.	2.0	.	.	.	.	.
O=C(NCCc1ccc(Cl)cc1)c1ccc2c(c1)OCO2	-4.8	-20.9	-51.6	-161.3	-141.4	-93.7	.	.
CCCCCCCC/C=C\CCCCCCCC(=O)NCCO	-2.8	0.2	13.3	7.5	10.4	-6.6	.	.
Cc1cc2nc(C)n(CCCNC(=O)Nc3cccc4ccccc34)c2cc1C	-8.6	-44.1	37.7*	-24.6	-4.2	52.7	-1.9	18.5
O=C(O)c1cccc(Nc2nc3ccccc3nc2NS(=O)(=O)c2ccc(F)cc2)c1	-12.1	-0.9	-10.9	-3.1	-7.5	-17.7	.	.
COc1ccc(CN2CCN(C(=O)c3ccc(S(=O)(=O)NCc4ccco4)cc3)CC2)cc1F	-4.8	16.9	16.0	-47.5	26.5	6.2	.	.
CC(C)N1C/C(=C/c2ccsc2)C(=O)/C(=C/c2ccsc2)C1	-7.8	.	46.9*	-1.6	1.6	11.3	37.9*	68.0*
CCc1ccc(C2=NN(CCC(=O)NC(C)c3ccc4c(c3)OCCO4)C(=O)CC2)cc1 (stereo not drawn)	0.0	-3.1	11.5	-7.0	-11.3	10.0	.	.
COCC(C)n1c(-c2ccc3c(c2)NC(=O)CO3)csc1=Nc1ccc(OC(F)F)cc1 (stereo not drawn)	-27.3	4.1	48.3*	9.4	19.2	-5.3	16.0*	56.2*
COc1ccc(-c2cc3nc(-c4ccccc4)cc(N4CCC5(CC4)OCCO5)n3n2)cc1	7.0	.	20.1	-13.2	6.1	1.8	.	.
COc1cc(/C=C2\COC/C(=C\c3ccc(O)c(OC)c3)C2=O)ccc1O	53.4*	13.4	63.4*	-60.6	3.6	1.3	12.9	18.6
CCCOc1ccc(/C=N/NC(=S)Nc2ccccc2[N+](=O)[O-])c(O)c1	.	.	72.8*	.	.	81.9*	73.0*	82.6*
COC(=O)[C@]12C[C@H](CC(=O)N3CCC(c4ccccc4)CC3)C(=O)N(Cc3ccco3)C1=C[C@H](COCc1ccccc1)O[C@@H]2C	.	.	26.8	.	.	.	.	.
CCCOc1ccc(CSc2nc3ccccc3[nH]2)cc1	-16.8	.	38.0*	-77.1	-22.9	24.3	-194.4	-33.6
SMILES	H9c2 protect	H9c2 TAG inh	COUP-TFII inh	697 NFkB inh	Jurkat NFkB inh	Gli-Sufu block	Gal4-VP16 ctr	COUP-TFII conf
COc1ccc(CCNC(=O)c2ccc(CS(=O)(=O)c3ccc(Cl)cc3)o2)cc1OC	1.3	.	48.6*	-21.0	9.5	2.1	1.2	26.7
Cc1nc(-c2ccc(C(=O)Nc3cccc(F)c3)cc2)cs1	-18.4	-11.6	55.8*	-79.4	-76.8	-29.8	-104.2	-0.1
CN(CCOC(=O)c1cccs1)C1CN(Cc2cn(Cc3ccccc3Cl)nn2)S(=O)(=O)C1 (stereo not drawn)	.	.	-8.7	.	.	.	.	.
CNc1ccccc1C(C)(C)c1cc(-c2ccc(F)cc2)no1	-10.2	.	44.6*	-17.9	12.2	0.3	1.9	31.2
COc1ccc(OCC(O)CNC(C)c2ccccc2)cc1 (stereo not drawn)	1.8	.	16.0	-1.1	-34.3	6.2	.	.
CN(C(=O)c1cccc(NC(=O)Cc2ccc(NC(=O)C3CCCN(C(=O)CCc4ccccc4)C3)cc2)c1)C1CCC1 (stereo not drawn)	-17.9	-22.5	48.3*	.	.	8.7	3.9	27.5
Cc1ccccc1CN1CCCCC(NC(=O)Nc2ccccc2)C1=O (stereo not drawn)	.	.	15.2	.	.	.	.	.
CCc1c(-c2ccccc2F)ncn1Cc1cccc(-c2ccccc2)c1	.	.	43.9*	.	.	.	-7.4	6.5
CCOC(=O)[C@@]12CCCC3=C1N(CCC3)C(=O)[C@H]2CC(=O)NCc1cccs1	.	.	15.4	.	.	.	.	.
COc1cc(/C=C2\SC(=S)N(CCC(=O)NC3CCCC3)C2=O)cc(OC)c1OC	4.2	.	3.2	8.2	18.9	-12.7	.	.
Cc1ccc(NC(=O)CSc2nnc(-c3cccnc3)s2)cc1	-1.6	.	-6.3	-2.2	13.0	3.8	.	.
COc1ccc(-n2c(SCC(=O)Nc3cc(C)c(NC(=O)c4ccccc4)cc3OC)nnc2-c2ccccc2F)cc1	.	.	0.6	.	.	.	.	.
CC(CNC(=O)c1cc(COc2ccc3ncccc3c2)on1)c1ccccc1 (stereo not drawn)	-16.9	-22.0	46.0*	-28.9	38.4	48.6	8.6	31.4
CCC(=O)N1CCN(c2ccnc3cc(Cl)ccc23)CC1	9.4	8.9	5.0	13.6	10.7	13.8	.	.
COC(=O)c1ccc(CN2CCc3ccc(NC(=O)c4ccncc4)cc3C2)cc1	-6.6	-7.3	48.1*	-12.6	8.3	19.6	5.8	30.4
CCc1cc(-c2nnn(CCC3COCCO3)c2CC)ccc1-c1cn(Cc2ccccc2)nn1 (stereo not drawn)	-19.6	-15.0	66.2*	.	.	.	-19.5	34.0
CC(=O)Nc1sc2c(c1-c1nc3ccccc3s1)CCCNC2	.	.	-37.4	.	.	.	.	.
COc1ccc(Br)cc1C(C[N+](=O)[O-])c1c(N)n(C)c(=O)n(C)c1=O (stereo not drawn)	-1.5	46.7	40.7*	19.1	5.3	7.2	7.4	23.5
CN(C)c1ccc(-c2ccnc3c2CC(C)(C(=O)NCc2ccco2)O3)cc1 (stereo not drawn)	1.2	3.0	49.2*	.	.	.	-10.2	12.5
